Source: PubChem BioAssay
The entries come from a sample that favours hits as a whole.
Pf Dd2 inh: qHTS Primary assay for Inhibitors of Plasmodium falciparum Dd2 growth in vitro | P. falciparum Dd2 growth, SYBR Green, 72 h | Potency, µM (series often up to 28.9 µM), inactives show at the highest dose activity, negative = inhibition, actives largely listed as inhibitors | actives 4.3% (n = 120,000); active = well fitted inhibition curve with a large enough effect;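 also: plate controls were DMSO vehicle for no effect and reference drug for full effect; nearly all actives have a fitted effect of over 65% in size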
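Infected erythrocytes (Dd2, 0.3% parasitemia, 2.5% hematocrit final) are added to compound in RPMI-1640/Albumax II medium, grown 72 h at 37C in low oxygen, then lysed with saponin/Triton-X containing SYBR Green and read by fluorescence.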
* hit, by the source's call; i = inactive; [ ] = dose if it differs, or a comment. Potency is read from the fitted curve at half-maximal effect.

SMILES	Pf Dd2 inh
CCCCN(CCCC)CCNC(=O)c1cn(CC)c2ccc(S(=O)(=O)N3CCc4ccccc4C3)cc2c1=O	-25%
O=C(Cc1c[nH]c2ccccc12)N1CCCN(c2cc(-c3ccc(Cl)cc3)[nH]n2)CC1	-27%
CCOc1ccc(C(=O)N2CCc3cc(OC)c(OC)cc3C2COc2ccc3c(C)cc(=O)oc3c2)cc1OCC (centres undefined)	3.2µM*
O=C(CC[C@H]1NC(=O)c2ccccc2NC1=O)Nc1nnc(Cc2ccccc2)s1	-4%
CC(C)CCN1CCC(N2CCN(C(=O)CCc3ccccc3)CC2)C1=O (centres undefined)	-21%
CCCCn1c(CN(C)C(C)c2ccccc2OC)cnc1S(=O)(=O)CC (centres undefined)	8.9µM*
Cc1cc2ncc(C(=O)NCCc3ccccn3)cn2n1	-13%[44.1 µM]
CCn1c(Cn2ccnc2C)nnc1C1CCN(C(=O)CCN)CC1	6%
O=C(c1ccccc1)N1CCC2(CC1)CC(N(Cc1ccccc1)C1CC1)CCO2 (centres undefined)	i
O=C(c1ccc(-c2ccc(N3CCCCC3)nc2)cc1)N1CCCC1	-3%
CC(C)c1nc(C2Cc3ccccc3N2C(=O)NCc2ccco2)no1 (centres undefined)	i
CN1C[C@H](NC2CCOCC2)CCC[C@@H](C(=O)NC2CC2)CC1=O	-14%[44.1 µM]
CCN1c2cc(C(=O)NCc3cccc(C)c3)ccc2C(=O)N2CCCCC21 (centres undefined)	i
CNC(=O)C1CN(c2ccccc2)C(=O)N1 (centres undefined)	18%[44.1 µM]
Cc1cccc2[nH]c(C3CCN(C(=O)C4CC5(CCNCC5)CN4)CC3)nc12 (centres undefined)	-16%
Cc1noc(C)c1-c1cc2cc(C(C)C)oc2c(NC2CCOCC2)n1	11µM*
CC1(C)C(=O)N(CCOc2ccccc2)[C@H]2CN(C3CCOCC3)C[C@H]2[S+]1(=O)[O-]	-19%[44.1 µM]
COCC(=O)N1CCN2C(=O)N(CC(N)=O)C(=O)[C@@H]2C1	-12%[44.1 µM]
CCn1ccc(C(=O)NCC2Cn3cccc3CN2Cc2ccccc2)n1 (centres undefined)	14µM*
CCc1c(C)sc2c1CCN(Cc1ccccc1)C2c1ccccc1 (centres undefined)	4.5µM*
CCOC(=O)C1(Cc2ccc(OC)cc2)CCN(C(=O)c2cccc(Cl)c2)CC1	i
CC(C)N1C[C@H](O)C[C@H]1c1nnc2n1CCN(C(=O)c1ccccc1F)C2	39%
CCc1ccc(CN2CCN(c3ccc(C(N)=O)cn3)CC2)nc1	-14%
CC(C)c1nnc(C2CN(C(=O)CC3CCCC3)CC23CCOCC3)o1 (centres undefined)	20%
COc1ccccc1CN1Cc2cc(NC(=O)Cc3ccc(F)cc3)ccc2OC(C)C1=O (centres undefined)	-13%
SMILES	Pf Dd2 inh
CCOC(=O)C1=C(CN2CCN(c3ccc(OC)cc3)CC2)NC(=O)NC1c1ccc(Cl)cc1 (centres undefined)	-16%
Cn1ncc(N2CCC(CNC(=O)c3cccc(-c4ncc[nH]4)c3)C2)cc1=O (centres undefined)	-22%
COCc1cc(=O)n(CC(=O)Nc2ccc(Br)cc2F)c(N2CCOCC2)n1	7%
C[C@@H](NCC1CC1)c1onc(-c2ccc(Cl)cc2)c1C(=O)O	-18%[44.1 µM]
CN(C)Cc1nnc(C2CCN(C(=O)c3cn[nH]c3-n3cnnn3)CC2)n1C	-1%
N#Cc1ccc(S(=O)(=O)N2CCC(Cc3nc(-c4cccnc4)n[nH]3)C2)cc1 (centres undefined)	i
COc1ccc(-c2ccc3c(n2)CN(Cc2ccccc2)C(=O)CO3)cc1F	-3%[44.1 µM]
COc1c(F)ccc(C(=O)N2CCC3(CCCNC3)C2)c1F (centres undefined)	3%
COc1ccc(C(=O)N2CC(c3nnc(C(C)C)o3)C3(CCOCC3)C2)cc1OC (centres undefined)	8%
COCCN1C(=O)[C@H]2CN(Cc3cc(OC)ccc3OC)C[C@H]2C1=O	-6%
O=C1CC(c2ccccc2)N(C(=O)CNS(=O)(=O)c2ccccc2)CCCCCN1 (centres undefined)	-19%
O=C(Cn1nc2n(c1=O)CCCCC2)Nc1ccc(C(F)(F)F)cc1	-3%
Cc1noc(-c2ccn3c(CNC(=O)c4ccccc4Cl)nnc3c2)n1	0.28µM*
c1ccc(-c2cc3c(cn2)CN(Cc2c[nH]c4ccccc24)CCN3)cc1	7.9µM*
O=C(Nc1cnc(-c2ccc(Cl)cc2)nc1)c1ccccc1Cl	i
O=C(CCc1ccccc1)N1CCC2(CC1)NC(=O)N(c1cccc(F)c1)N2	0%
Cc1cc2c(c(=O)n(-c3ccc(F)cc3)c(=O)n2CC(=O)Nc2ccccc2Cl)n1C	i
O=C(c1ccccc1F)N1CCC2(CC1)N=C(c1ccccc1)NO2	i
CN(C)C[C@H]1O[C@@H]2C[C@@H](CC(=O)N3CCOCC3)O[C@@H]2[C@@H]1O	8%[44.1 µM]
CN(Cc1ccccc1C(F)(F)F)C(=O)c1ccc(F)cc1	-23%[44.1 µM]
CN(Cc1ccccc1)C(=O)[C@H]1O[C@H](CCN2CCN(Cc3ccccc3)CC2)CC[C@@H]1O	4.5µM*
CCOC(=O)C1(Cc2cccc(C(F)(F)F)c2)CCN(Cc2ccc(COC)o2)CC1	8.9µM*
CC[C@H]1CN(C(=O)NC(C)C)CC[C@H]1CC(=O)NC1CC1	-6%[44.1 µM]
O=C(Nc1cc(Cl)ccc1Cl)c1cc2nc(-c3ccc4c(c3)OCO4)cc(C(F)(F)F)n2n1	38%
O=C1CCN(C(=O)c2ccco2)CCCC(C(=O)NCc2ccccc2)CCN1 (centres undefined)	-13%
SMILES	Pf Dd2 inh
CC(C)CC(=O)N1CCC2(CC1)C(=O)N(C)c1ccccc12	42%
O=Cc1ccccc1-c1ccc(OC(F)(F)F)cc1	-5%[76.6 µM]
Cc1cc(-c2nc(-c3c(C)noc3C)cc3cc(C)oc23)ccn1	11µM*
CCc1ccc(NC(=O)Cn2c(N3CCCCC3)nc(C)c(C)c2=O)cc1	-1%
CCc1n[nH]c(CC2CCN(C(=O)c3ccccc3)CC2)n1	-6%
COc1ccc(OC)c(NC(=O)CSC2=Nc3ccccc3C3=NC(CCC(=O)NCc4ccccc4)C(=O)N23)c1 (centres undefined)	13µM*
CC(C)c1ccc(C2=CC(c3cccc(Cl)c3)n3c(nc4ccccc43)N2)cc1 (centres undefined)	11µM*
O=c1cc(CN2CCCC(CCc3ccccc3C(F)(F)F)C2)[nH]c(=O)[nH]1 (centres undefined)	-12%
Fc1cccc(CN2CCC(Cc3nc(-c4ccncc4)n[nH]3)C2)c1 (centres undefined)	i
CC(C)(C)c1ccc(-c2cc(C[C@H]3CNCC[C@H]3CC(=O)N3CCN(c4ccc(F)cc4)CC3)no2)cc1	i
O=C1NC2(CCCN(Cc3ccc(OC(F)(F)F)cc3)C2)COc2ccccc21 (centres undefined)	i
COc1cccc(C(=O)NCc2nnc3c(-c4nc(C)no4)cccn23)c1	-30%
COc1cccc(C(=O)N2CC[C@@H]3CN(S(C)(=O)=O)[C@@H]3C2)c1C	i
c1ccc(CN2CCC(Oc3cnc4c(ccn4-c4cncnc4)c3)CC2)cc1	-7%[44.1 µM]
CC1CCN(C(=O)c2ccc(CN3C(=O)NC4(CCS(=O)(=O)CC4)C3=O)cc2)CC1	-22%
CCOc1ccc(NC(=O)c2cnn3c2NC(c2ccccc2)=CC3c2cccc(OC)c2OC)cc1 (centres undefined)	2.5µM*
Cc1ccccc1Cn1c2ccccc2c2cnn(CC(=O)N3CCC(C)CC3)c(=O)c21	i
COc1cc(Cl)ccc1C(=O)NC1CCN(c2cc(-c3ccc(F)cc3)[nH]n2)C1 (centres undefined)	i
Cc1ccn2c(Nc3ccccc3C)c(-c3ccccn3)nc2c1	3.2µM*
